Source: PubChem BioAssay (NCATS)
“And” between values parts separate entries of the source, which are not always exact repeats. Identical values can stand only once. Results filed as inconclusive are left out. Entries that show only a call come without a potency. Some structures have more than one record in an assay (separate samples or runs), and their calls can disagree. Values without a mark were called inactive. The source made the active and inactive calls. Calls follow the shape of the dose curve; as a rule, active = well fitted curve in the direction sought with a large enough effect; inconclusive = small, poorly fitted or top-dose-only effect, or another doubt; inactive = no such curve, though single readings can be large; an effect the other way counts as inactive or inconclusive.

Key:
HEK293 = assay: Cytotoxic Profiling of Annotated Libraries Using Quantitative High-Throughput Screening (AID 1296008); conditions: Five cell lines viability, CellTiter-Glo ATP luminescence, 48-72 h; max response: stronger effect = lower value; also: nearly all actives have a fitted effect of over 60% in size
Summary of the method: (§1)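 Cytotoxicity was measured as CellTiter-Glo ATP luminescence, read after 10 min at room temperature. Compound treatment of the cells lasted 48 or 72 hr at 37 degrees Celsius in a qHTS format.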

HaCat [1] = assay: as above; conditions: Five cell lines viability, CellTiter-Glo ATP luminescence, 48-72 h; max response: stronger effect = lower value
Summary of the method: as §1

KB-3-1 = assay: as above; conditions: Five cell lines viability, CellTiter-Glo ATP luminescence, 48-72 h; max response: stronger effect = lower value
Summary of the method: as §1

NIH3T3 [2] = assay: as above; conditions: Five cell lines viability, CellTiter-Glo ATP luminescence, 48-72 h; max response: stronger effect = lower value
Summary of the method: as §1

MCC-13 = assay: qHTS assay to identify novel small-molecules to repurpose for Merkel cell carcinoma treatment (AID 1296009); conditions: MCC and control cell lines, CellTiter-Glo viability, 72 h; series mostly up to 46 µM; also: nearly all actives have a fitted effect of over 60% in size
Summary of the method: (§2)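 After compound transfer in DMSO, plates were kept 72 hr at 37 degree celsius. Luminescent ATP signal from CellTiter-Glo served as viability measure, normalized against DMSO and no-cell controls.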

MCC-26 = assay: as above; conditions: MCC and control cell lines, CellTiter-Glo viability, 72 h; series mostly up to 46 µM
Summary of the method: as §2

MKL-1 = assay: as above; conditions: MCC and control cell lines, CellTiter-Glo viability, 72 h; series mostly up to 46 µM
Summary of the method: as §2

WaGa = assay: as above; conditions: MCC and control cell lines, CellTiter-Glo viability, 72 h; series mostly up to 46 µM
Summary of the method: as §2

C33A = assay: Primary qHTS to identify gynecologic anti-cancer compounds using libraries of approved drugs and bioactive compounds (AID 1345084); conditions: Gynecologic cancer cell panel viability, ATPlite luminescence, 48 h; series mostly up to 57.5 µM; also: nearly all actives have a fitted effect of over 55% in size
Summary of the method: (§3)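 Cells, 1,000 per well, plated 16 h, then exposed 48 h at 37 C to compounds. Viability by ATPlite luminescence after 15 min at room temperature.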

Es-2 = assay: as above; conditions: Gynecologic cancer cell panel viability, ATPlite luminescence, 48 h; series mostly up to 57.5 µM
Summary of the method: as §3

HeLa = assay: as above; conditions: Gynecologic cancer cell panel viability, ATPlite luminescence, 48 h; series mostly up to 57.5 µM
Summary of the method: as §3

Hek293T [3] = assay: as above; conditions: Gynecologic cancer cell panel viability, ATPlite luminescence, 48 h, control line for the selectivity index; series mostly up to 57.5 µM
Summary of the method: as §3

JEG-3 = assay: as above; conditions: Gynecologic cancer cell panel viability, ATPlite luminescence, 48 h; series mostly up to 57.5 µM
Summary of the method: as §3

MKL-2 = assay: qHTS assay to identify novel small-molecules to repurpose for Merkel cell carcinoma treatment (AID 1296009); conditions: MCC and control cell lines, CellTiter-Glo viability, 72 h; series mostly up to 46 µM; also: nearly all actives have a fitted effect of over 60% in size
Summary of the method: as §2

UISO = assay: as above; conditions: MCC and control cell lines, CellTiter-Glo viability, 72 h; series mostly up to 46 µM
Summary of the method: as §2

CASKI = assay: Primary qHTS to identify gynecologic anti-cancer compounds using libraries of approved drugs and bioactive compounds (AID 1345084); conditions: Gynecologic cancer cell panel viability, ATPlite luminescence, 48 h; series mostly up to 57.5 µM; also: nearly all actives have a fitted effect of over 55% in size
Summary of the method: as §3

HACAT [4] = assay: qHTS assay to identify novel small-molecules to repurpose for Merkel cell carcinoma treatment (AID 1296009); conditions: MCC and control cell lines, CellTiter-Glo viability, 72 h; series mostly up to 44.8 µM; also: nearly all actives have a fitted effect of over 60% in size
Summary of the method: as §2

HEK293T [5] = assay: as above; conditions: MCC and control cell lines, CellTiter-Glo viability, 72 h; at 44.8 µM (top of the series) unless noted
Summary of the method: as §2

NIH3T3 [6] = assay: as above; conditions: MCC and control cell lines, CellTiter-Glo viability, 72 h; at 44.8 µM (top of the series) unless noted
Summary of the method: as §2

CAOV3 = assay: Primary qHTS to identify gynecologic anti-cancer compounds using libraries of approved drugs and bioactive compounds (AID 1345084); conditions: Gynecologic cancer cell panel viability, ATPlite luminescence, 48 h; series mostly up to 57.5 µM; also: nearly all actives have a fitted effect of over 55% in size
Summary of the method: as §3
Potency is read from the fitted curve at half-maximal effect.

With `Cc1c(NC(=O)OC[C@@H]2COCCN2)cn2ncnc(Nc3ccc4c(cnn4Cc4cccc(F)c4)c3)c12` the Potency (HEK293) was 14.8 µM (active) and 23.1 µM (active), the Potency (HaCat [1]) was 4.69 µM (active) and 2.91 µM (active) and the max response (KB-3-1) was -29.5%. The Potency (NIH3T3 [2]) was 20.9 µM (active), the max response (NIH3T3 [2]) was 3.43% and the Potency (MCC-13) was “inactive”. For the same molecule, the Potency (MCC-26) was “inactive”, the Potency (MKL-1) was “inactive” and the Potency (WaGa) was “inactive”. The Potency (C33A) was “inactive”, the Potency (Es-2) was “inactive” and the Potency (HeLa) was “inactive”. The Potency (Hek293T [3]) was “inactive” and the Potency (JEG-3) was “inactive”.

Work on `Nc1nc(-c2nn(Cc3ccccc3F)c3ncccc23)nc(N)c1N1CCOCC1` yielded a max response (HEK293) of -2.05%, a max response (HaCat [1]) of -22.5% and a max response (KB-3-1) of 6.89%. For the same molecule, the max response (NIH3T3 [2]) was -10.6%, the Potency (MCC-13) was “inactive” and the Potency (MCC-26) was “inactive”. For the same molecule, the Potency (MKL-1) was “inactive”, the Potency (MKL-2) was “inactive” and the Potency (UISO) was “inactive”. For the same molecule, the Potency (WaGa) was “inactive”.

For `CN1CCN(Cc2ccc(NC(=O)Nc3ccc(Oc4cc(NC(=O)C5CC5)ncn4)cc3)cc2C(F)(F)F)CC1`, the Potency (HEK293) was 184 nM (active), the Potency (HaCat [1]) was 743 nM (active) and 920 nM (active) and the Potency (KB-3-1) was 132 nM (active) and 206 nM (active). For the same molecule, the Potency (NIH3T3 [2]) was 0.59 µM (active), the Potency (MCC-13) was 2350 nM (active) and the Potency (MCC-26) was 1180 nM (active). The Potency (MKL-1) was 372 nM (active), the Potency (MKL-2) was 264 nM (active) and the Potency (UISO) was 332 nM (active). For the same molecule, the Potency (CASKI) was 1780 nM (active), the Potency (Es-2) was 1580 nM (active) and the Potency (HeLa) was 891 nM (active). For the same molecule, the Potency (Hek293T [3]) was 1410 nM (active) and the Potency (JEG-3) was 2820 nM (active).

With `CC(C)(C)c1cc(C(C)(C)C)c(NC(=O)c2c[nH]c3ccccc3c2=O)cc1O` the outcome (HEK293) was “inactive”, the outcome (HaCat [1]) was “inactive” and the max response (KB-3-1) was -1.43%. For the same molecule, the outcome (NIH3T3 [2]) was “inactive”, the Potency (HACAT [4]) was “inactive” and the outcome (HEK293T [5]) was “inactive”. The Potency (MCC-13) was “inactive”, the Potency (MCC-26) was “inactive” and the Potency (MKL-1) was “inactive”. For the same molecule, the Potency (MKL-2) was “inactive”, the outcome (NIH3T3 [6]) was “inactive” and the Potency (UISO) was “inactive”. The Potency (WaGa) was “inactive”.

In the case of `C[C@@H]1COC(Nc2ccc3ncnc(Nc4ccc(OCc5nccs5)c(Cl)c4)c3c2)=N1`, the Potency (HEK293) is reported as 8.33 µM (active) and 16.4 µM (active), the Potency (HaCat [1]) is reported as 1.66 µM (active) and 1.3 µM (active) and the max response (KB-3-1) is reported as -27.7%. The max response (NIH3T3 [2]) was -19.2%, the outcome (NIH3T3 [2]) was “inactive” and the Potency (MCC-13) was “inactive”. The outcome (NIH3T3 [6]) was “inactive”, the Potency (HeLa) was “inactive” and the Potency (JEG-3) was “inactive”.

For `CNC(=O)c1ccc(-c2cnc3ncc(Cc4ccc5ncccc5c4)n3n2)cc1F`, the outcome (HEK293) was “inactive”, the max response (HaCat [1]) was -3.74% and -10.2% and the max response (KB-3-1) was 3.93% and 3.42%. For the same molecule, the max response (NIH3T3 [2]) was -7.6% and -25.4%, the outcome (HEK293T [5]) was “inactive” and the Potency (MCC-13) was “inactive”. The Potency (MCC-26) was “inactive”, the Potency (MKL-1) was “inactive” and the Potency (MKL-2) was “inactive”. For the same molecule, the Potency (UISO) was “inactive”, the Potency (WaGa) was “inactive” and the Potency (C33A) was “inactive”. For the same molecule, the Potency (CASKI) was “inactive”, the Potency (Es-2) was “inactive” and the Potency (HeLa) was “inactive”. The Potency (Hek293T [3]) was “inactive” and the Potency (JEG-3) was “inactive”.

For `N#Cc1c(O)c2c(-c3ccc(-c4ccccc4O)cc3)csc2[nH]c1=O`, the max response (HEK293) was 3.13% and -14.8%, the outcome (HaCat [1]) was “inactive” and the outcome (KB-3-1) was “inactive”. The max response (NIH3T3 [2]) was -1.37%, the outcome (NIH3T3 [2]) was “inactive” and the Potency (HACAT [4]) was “inactive”. The Potency (MCC-13) was “inactive”, the Potency (MCC-26) was “inactive” and the Potency (MKL-1) was “inactive”. The Potency (MKL-2) was “inactive”, the outcome (NIH3T3 [6]) was “inactive” and the Potency (UISO) was “inactive”. The Potency (WaGa) was “inactive”, the Potency (C33A) was “inactive” and the Potency (CASKI) was “inactive”. The Potency (Es-2) was “inactive”, the Potency (HeLa) was “inactive” and the Potency (Hek293T [3]) was “inactive”. For the same molecule, the Potency (JEG-3) was “inactive”.

With `O=C(O)CCCc1c[nH]c2ccccc12` the max response (HEK293) was -0.171% and -7.8%, the max response (HaCat [1]) was 4.3% and 3.03% and the max response (KB-3-1) was 0.51%. The outcome (KB-3-1) was “inactive”, the max response (NIH3T3 [2]) was -1.55% and 2.66% and the Potency (MCC-13) was “inactive”. The Potency (MCC-26) was “inactive”, the Potency (MKL-1) was “inactive” and the Potency (MKL-2) was “inactive”. For the same molecule, the Potency (UISO) was “inactive”, the Potency (WaGa) was “inactive” and the Potency (C33A) was “inactive”. The Potency (CAOV3) was “inactive”, the Potency (CASKI) was “inactive” and the Potency (Es-2) was “inactive”. For the same molecule, the Potency (HeLa) was “inactive”, the Potency (Hek293T [3]) was “inactive” and the Potency (JEG-3) was “inactive”.

For `Cc1ccc2nc(NC(=O)CSc3nc4c(c(=O)n3-c3ccccc3)SCC4)sc2c1`, the outcome (HEK293) was “inactive”, the max response (HaCat [1]) was 3.94% and the Potency (KB-3-1) was 9.35 µM (active). The max response (KB-3-1) was -10.5%, the max response (NIH3T3 [2]) was -19.8% and the outcome (HEK293T [5]) was “inactive”. The Potency (MCC-13) was “inactive”, the Potency (MKL-1) was “inactive” and the Potency (MKL-2) was “inactive”. The Potency (C33A) was “inactive”, the Potency (CASKI) was “inactive” and the Potency (Es-2) was “inactive”. The Potency (HeLa) was “inactive”, the Potency (Hek293T [3]) was “inactive” and the Potency (JEG-3) was “inactive”.

`Cn1c(=O)n(-c2ccc(C(C)(C)C#N)cc2)c2c3cc(-c4cnc5ccccc5c4)ccc3ncc21` was tested, and the Potency (HEK293) was 326 nM (active) and 26.4 nM (active), the outcome (HaCat [1]) was “inactive” and the Potency (KB-3-1) was 731 nM (active) and 16.6 nM (active). For the same molecule, the Potency (NIH3T3 [2]) was 580 nM (active) and 46.9 nM (active), the Potency (HACAT [4]) was “inactive” and the Potency (MKL-1) was “inactive”. The Potency (MKL-2) was “inactive”, the Potency (WaGa) was “inactive” and the Potency (HeLa) was “inactive”. The Potency (Hek293T [3]) was 794 nM (active) and the Potency (JEG-3) was “inactive”.

For `COCCn1c2c([n+](Cc3cnccn3)c1C)C(=O)c1ccccc1C2=O`, the Potency (HEK293) was 16.6 nM (active), the Potency (HaCat [1]) was 74.3 nM (active) and the Potency (KB-3-1) was 0.0148 µM (active). The Potency (NIH3T3 [2]) was 16.6 µM (active), the Potency (MCC-13) was 590 nM (active) and the Potency (MCC-26) was 296 nM (active). For the same molecule, the Potency (MKL-1) was 2.3 nM (active), the Potency (UISO) was 18.7 nM (active) and the Potency (WaGa) was 13.2 nM (active).
